Reference: PubChem BioAssay AID1159580 (chemical genetic matrix, 2015)
In all, about 5,500 compounds went through this assay and about 2,000 (36%) were called active. Inconclusive results (about 18%) are left out. Cut-off read from the data, not from the text of the source: active = normalized growth mostly below about 0.91 (no sharp cut-off); inconclusive = no clear call, values can overlap the other calls; inactive = mostly above about 0.92. The list shows a part of the results.

Experiment: chemical genetic growth profiling, strain panel (AID 1159580);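 note: tested at 20 µM; growth read once vehicle control cultures reached saturation at 30 °C; 1 = growth at the plate median or of vehicle wells; lower values mean less growth of the strain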
Settings: growth OD

Measured: normalized growth

CC(=O)CC(c1ccccc1)c1c(O)c2ccccc2oc1=O (configuration not stated)
inactive: S. cerevisiae deletion strains, locus YJR075W, strain HOC1, active compounds read low 0.981 | S. cerevisiae deletion strains, locus YKL009W, strain mrt4, active compounds read low 1 | S. cerevisiae deletion strains, locus YKL068W, active compounds read low 1 | S. cerevisiae deletion strains, locus YKL085W, strain MDH1 (second series), active compounds read low 0.954 | S. cerevisiae deletion strains, locus YKL085W, strain MDH1, active compounds read low 0.954 | S. cerevisiae deletion strains, locus YKL160W, strain elf1, active compounds read low 1 | S. cerevisiae deletion strains, locus YKL190W, strain CNB1, active compounds read low 1.01 | S. cerevisiae deletion strains, locus YKR001C, strain vps1, active compounds read low 1.02 | S. cerevisiae deletion strains, locus YKR026C, strain gcn3, active compounds read low 0.992 | S. cerevisiae deletion strains, locus YKR091W, strain srl3, active compounds read low 0.995 | S. cerevisiae deletion strains, locus YLL001W, strain dnm1, active compounds read low 0.993 | S. cerevisiae deletion strains, locus YLL026W, active compounds read low 0.988 | S. cerevisiae deletion strains, locus YLL041C, strain sdh2, active compounds read low 0.997 | S. cerevisiae deletion strains, locus YLR027C, strain aat2, active compounds read low 1 | S. cerevisiae deletion strains, locus YLR039C, strain RIC1, active compounds read low 0.986 | S. cerevisiae deletion strains, locus YLR058C, strain SHM2, active compounds read low 1.01 | S. cerevisiae deletion strains, locus YLR102C, strain apc9, active compounds read low 1.01 | S. cerevisiae deletion strains, locus YLR113W, strain HOG1, active compounds read low 0.922 | S. cerevisiae deletion strains, locus YLR221C, strain rsa3, active compounds read low 1.01 | S. cerevisiae deletion strains, locus YLR258W, strain gsy2, active compounds read low 1 | S. cerevisiae deletion strains, locus YLR262C, strain YPT6 (second series), active compounds read low 0.881 | S. cerevisiae deletion strains, locus YLR262C, strain YPT6, active compounds read low 0.99 | S. cerevisiae deletion strains, locus YLR268W, strain sec22, active compounds read low 1.03 | S. cerevisiae deletion strains, locus YLR320W, strain mms22, active compounds read low 1.01 | S. cerevisiae deletion strains, locus YLR330W, strain CHS5, active compounds read low 1 | S. cerevisiae deletion strains, locus YLR342W, strain FKS1 (second series), active compounds read low 1.02 | S. cerevisiae deletion strains, locus YLR342W, strain FKS1, active compounds read low 0.995 | S. cerevisiae deletion strains, locus YLR357W, strain rsc2, active compounds read low 1.03 | S. cerevisiae deletion strains, locus YLR370C, strain arc18, active compounds read low 0.993 | S. cerevisiae deletion strains, locus YLR371W, strain rom2, active compounds read low 1.02 | S. cerevisiae deletion strains, locus YLR384C, strain iki3, active compounds read low 0.986 | S. cerevisiae deletion strains, locus YLR418C, strain cdc73, active compounds read low 1.06 | S. cerevisiae deletion strains, locus YML016C, strain PPZ1, active compounds read low 1.01 | S. cerevisiae deletion strains, locus YML032C, strain rad52, active compounds read low 1.03 | S. cerevisiae deletion strains, locus YML120C, strain ndi1, active compounds read low 1 | S. cerevisiae deletion strains, locus YML124C, strain tub3, active compounds read low 1.01 | S. cerevisiae deletion strains, locus YMR058W, strain fet3, active compounds read low 1.01 | S. cerevisiae deletion strains, locus YMR078C, strain ctf18, active compounds read low 1.02 | S. cerevisiae deletion strains, locus YMR125W, strain sto1, active compounds read low 1.01 | S. cerevisiae deletion strains, locus YMR129W, active compounds read low 1 | S. cerevisiae deletion strains, locus YMR205C, strain PFK2, active compounds read low 1.01 | S. cerevisiae deletion strains, locus YMR223W, strain ubp8, active compounds read low 1.01 | S. cerevisiae deletion strains, locus YMR231W, strain pep5, active compounds read low 1 | S. cerevisiae deletion strains, locus YMR263W, strain SAP30, active compounds read low 1.01 | S. cerevisiae deletion strains, locus YMR307W, strain GAS1, active compounds read low 1.05 | S. cerevisiae deletion strains, locus YNL067W, strain RPL9B, active compounds read low 1.01 | S. cerevisiae deletion strains, locus YNL071W, strain lat1, active compounds read low 1 | S. cerevisiae deletion strains, locus YNL128W, strain TEP1, active compounds read low 1.03 | S. cerevisiae deletion strains, locus YNL153C, strain GIM3, active compounds read low 1 | S. cerevisiae deletion strains, locus YNL183C, strain NPR1, active compounds read low 0.942 | S. cerevisiae deletion strains, locus YNL209W, strain ssb2, active compounds read low 0.998 | S. cerevisiae deletion strains, locus YNL233W, strain BNI4, active compounds read low 1.01 | S. cerevisiae deletion strains, locus YNL248C, strain rpa49, active compounds read low 1.01 | S. cerevisiae deletion strains, locus YNL250W, strain rad50, active compounds read low 1.05 | S. cerevisiae deletion strains, locus YNL271C, strain bni1, active compounds read low 1.01 | S. cerevisiae deletion strains, locus YNL298W, strain CLA4, active compounds read low 1.03 | S. cerevisiae deletion strains, locus YNL307C, strain MCK1, active compounds read low 1.06 | S. cerevisiae deletion strains, locus YNL322C, strain KRE1 (second series), active compounds read low 0.989 | S. cerevisiae deletion strains, locus YNL322C, strain KRE1, active compounds read low 1.02 | S. cerevisiae deletion strains, locus YNR049C, strain mso1, active compounds read low 0.995 | S. cerevisiae deletion strains, locus YNR052C, strain pop2, active compounds read low 1.03 | S. cerevisiae deletion strains, locus YOL006C, strain TOP1, active compounds read low 1 | S. cerevisiae deletion strains, locus YOL012C, strain htz1 1.19 | S. cerevisiae deletion strains, locus YOL147C, strain pex11, active compounds read low 1.01 | S. cerevisiae deletion strains, locus YOR001W, strain rrp6, active compounds read low 1.02 | S. cerevisiae deletion strains, locus YOR061W, strain CKA2, active compounds read low 1.01 | S. cerevisiae deletion strains, locus YOR069W, strain VPS5, active compounds read low 1 | S. cerevisiae deletion strains, locus YOR070C, strain gyp1, active compounds read low 0.996 | S. cerevisiae deletion strains, locus YOR080W, strain dia2, active compounds read low 1 | S. cerevisiae deletion strains, locus YOR083W, strain WHI5, active compounds read low 1.01 | S. cerevisiae deletion strains, locus YOR106W, strain vam3, active compounds read low 0.992 | S. cerevisiae deletion strains, locus YOR136W, strain idh2, active compounds read low 1.03 | S. cerevisiae deletion strains, locus YOR144C, strain elg1, active compounds read low 1.01 | S. cerevisiae deletion strains, locus YOR184W, strain ser1, active compounds read low 1.04 | S. cerevisiae deletion strains, locus YOR231W, strain MKK1, active compounds read low 0.983 | S. cerevisiae deletion strains, locus YOR265W, strain rbl2, active compounds read low 0.984 | S. cerevisiae deletion strains, locus YOR270C, strain vph1, active compounds read low 1.02 | S. cerevisiae deletion strains, locus YOR290C, strain snf2, active compounds read low 1.01 | S. cerevisiae deletion strains, locus YOR316C, strain cot1, active compounds read low 1.01 | S. cerevisiae deletion strains, locus YPL051W, strain arl3, active compounds read low 0.994 | S. cerevisiae deletion strains, locus YPL055C, strain LGE1, active compounds read low 1.05 | S. cerevisiae deletion strains, locus YPL078C, strain atp4, active compounds read low 1.02 | S. cerevisiae deletion strains, locus YPL106C, strain sse1, active compounds read low 1.02 | S. cerevisiae deletion strains, locus YPL240C, strain hsp82, active compounds read low 1 | S. cerevisiae deletion strains, locus YPL241C, strain CIN2, active compounds read low 1.01 | S. cerevisiae deletion strains, locus YPL256C, strain CLN2, active compounds read low 0.955 | S. cerevisiae deletion strains, locus YPR119W, strain clb2, active compounds read low 1.01 | S. cerevisiae deletion strains, locus YPR141C, strain kar3, active compounds read low 1.01 | S. cerevisiae deletion strains, locus YPR163C, strain tif3, active compounds read low 1.02 | S. cerevisiae deletion strains, locus YPR167C, strain met16, active compounds read low 1.01 | S. cerevisiae deletion strains, strain wtn01, active compounds read low 1 | S. cerevisiae strains, strain wild type, active compounds read low 1.02
